Screens deposited in PubChem BioAssay by National Center for Advancing Translational Sciences (NCATS).
Rows were chosen to be rich in hits. Some 3.3% of all compounds tested hit in one or more screens of this group.
AmpC inh detg: AmpC beta-lactamase inhibition with detergent present; P00811; AmpC hydrolysis of nitrocefin, absorbance 480 nm, 0.01% Triton; Potency, µM (doses to about 114 µM), for the others: at the highest dose activity change, negative = inhibition, hits mostly inhibitors; 0.041% of 370,000 active; AID 485294;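 note: 0% = no-compound wells and -100% = no-enzyme wells; nearly all actives have a fitted effect of over 25% in size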
Target sequence (P00811 whole entry, looked up): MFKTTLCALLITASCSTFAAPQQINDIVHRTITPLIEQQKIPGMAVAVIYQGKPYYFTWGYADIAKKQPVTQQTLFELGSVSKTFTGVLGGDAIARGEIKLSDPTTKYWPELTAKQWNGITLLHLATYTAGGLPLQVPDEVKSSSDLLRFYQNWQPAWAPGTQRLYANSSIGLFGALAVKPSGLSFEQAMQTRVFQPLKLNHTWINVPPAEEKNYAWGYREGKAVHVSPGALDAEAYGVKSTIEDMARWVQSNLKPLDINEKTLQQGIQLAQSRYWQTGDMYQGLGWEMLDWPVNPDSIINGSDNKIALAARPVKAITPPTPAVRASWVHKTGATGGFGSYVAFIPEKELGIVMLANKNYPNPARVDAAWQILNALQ
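20 mM phosphate pH 7.0 + 0.01% (detergent screen) or 0.0001% Triton X-100; 5.3 nM AmpC reagent; cpd preinc 15 min RT; nitrocefin (800 uM stock) to start; A480 q20 s × 4 min; Activity was normalised to no-enzyme and no-compound control wells.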
AmpC inh no detg: inhibitors of E. coli AmpC beta-lactamase without detergent. AmpC nitrocefin hydrolysis, absorbance 480 nm, 0.0001% Triton. Potency, µM (top dose mostly 57.1 µM), without a hit: at the top dose activity change, negative = inhibition, usual class: inhibitors. 0.52% of 330,000 active;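 note: plate controls were no compound for no effect and no enzyme for full effect; nearly all actives have a fitted effect of over 20% in size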
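AmpC (5.3 nM in the dispensed reagent) in 20 mM phosphate pH 7.0 with 0.01% (detergent screen) or 0.0001% Triton X-100 was preincubated with compounds for 15 min at room temperature. Nitrocefin was then added from an 800 uM solution, and hydrolysis was followed at 480 nm.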
Sm TGR inh: blocks Schistosoma mansoni thioredoxin glutathione reductase; purified TGR, DTNB reduction, TNB absorbance 405 nm; Potency, µM (top dose mostly 114 µM), for the others: top-dose activity change, negative = inhibition, usual class: inhibitors; 3% of 360,000 active; note: nearly all actives have a fitted effect of over 60% in size
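TGR 20 nM + NADPH 100 uM (dispensed conc.), cpd preinc 15 min RT; start with NADPH (500 uM addition) then DTNB (15 mM addition). Kinetic TNB absorbance, 405 nm filter. Four-parameter Hill fit across titration.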
Starred values were filed as active, the others as inactive; ? = inconclusive; / = not tested or not shown; ! = not confirmed by another sample; [ ] = remark or other dose. Calls come from the whole dose curve; as a rule, active = well fitted curve in the direction sought with a large enough effect; inconclusive = small, poorly fitted or top-dose-only effect, or another doubt; inactive = no such curve, though single readings can be large; an effect the other way counts as inactive or inconclusive. Unless noted, % is set by controls: 0 for no effect and ±100 for the full control effect; potency is the fitted concentration of half-maximal effect.

SMILES | AmpC inh detg | AmpC inh no detg | Sm TGR inh
O=C(NCCc1ccccc1)c1ccc(CS(=O)(=O)Cc2ccccc2Cl)o1 | -6% | / | 50µM*
CCOC(=O)/C=C/C(=O)Nc1ccc(S(=O)(=O)Nc2cc(C)on2)cc1 | 2% | -17% | 11µM*
Cc1cc(C)c2c(=O)[nH]c(SCC(=O)c3ccc(F)c(C)c3)nc2n1 | -9% | -12% | -1%
COc1cccc(/C=C/c2nc(S(=O)(=O)c3ccccc3)c(N(C)C)o2)c1 | 0% | -20% | ?
Cc1ccc(S(=O)(=O)N2CCOCC2)cc1NC(=O)COC(=O)COc1ccccc1[N+](=O)[O-] | / | -21% | /
Cc1ccc(/C=C2\C(=O)NC(=O)N(CCc3ccc(F)cc3)C2=O)s1 | -13% | -38% | ?
CCOc1ccccc1NC(=O)c1ccc(C(=O)Nc2ccccc2OCC)cc1 | 10% | / | 2%
O=c1cc(/N=C/c2coc3c(ccc4ccccc43)c2=O)[nH]c(=S)[nH]1 | ? | ? | -13%
CC(=O)CSc1nnc(-c2ccco2)n1-c1ccccc1 | -3% | -10% | ?
COC(=O)c1ccc(CSCc2ccc(C#N)cc2)cc1 | -5% | -27% | 8%
c1ccc(C[n+]2csc3ccccc32)cc1 | -18% | -22% | 4.5µM*
Cn1nnnc1SCC1=C(C(=O)O)N2C(=O)C(NC(=O)Cn3nc(C(F)F)cc3C3CC3)C2SC1 (stereo unspecified) | 3% | 6% | 3.5µM*
Cc1ccc2nc(N3CCN(c4ccccc4F)CC3)c(C=O)c(=O)n2c1 | 1% | 34% | ?
COc1ccccc1C(=O)NC(=O)CSc1nnnn1C | / | -48% | /
CC(C)c1ccc(C2CC(=O)N3CN(Cc4ccco4)CSC3=C2C#N)cc1 (stereo unspecified) | ? | -1% | 2.2µM*
CNc1ccc2nc3ccccc3[n+](C)c2c1 | 3% | -45% | 6.3µM*
Cc1nn(C)cc1NC(=O)c1cc2nc(-c3ccco3)cc(C(F)(F)F)n2n1 | -7% | 6% | 6%
O=C(NC(=S)NCC1CCCO1)C(c1ccccc1)c1ccccc1 (stereo unspecified) | -8% | -28% | -17%
Cc1ccc(N=Cc2cc3c(cc2O)OC(N)=C(C#N)C3c2ccccc2)cc1 (stereo unspecified) | -17% | 20µM* | -10%
COc1ccc(C2CC(=O)N3CN(C4CCCCC4)CSC3=C2C#N)c(OC)c1 (stereo unspecified) | -2% | / | 3.2µM*
CCCCCCSc1ccc([C@@H]2[C@H]3C(=O)N(C)C(=O)[C@H]3[C@]3(C(=O)OC)CCCCN23)cc1OC | -3% | 180% | ?
C=C(C)C(=O)Oc1ccc(N2C(=O)[C@@H]3C4C=CC(C4)[C@@H]3C2=O)cc1 | ? | 0% | ?
CC(Sc1nnc(CC(=O)Nc2ccccc2F)n1C)C(=O)Nc1nccs1 (stereo unspecified) | 0% | -12% | 8%
CCCCN(C(=O)C(C)Oc1ccc(Br)cc1)c1c(N)n(Cc2ccccc2)c(=O)[nH]c1=O (stereo unspecified) | 4% | -19% | 89µM*
Cc1ccc(NC(=O)C(C)N2C(=O)c3ccccc3C2=O)cc1S(=O)(=O)N1CCOCC1 (stereo unspecified) | -9% | -12% | 14%
SMILES | AmpC inh detg | AmpC inh no detg | Sm TGR inh
CN1CCN(C(c2ccc(Br)cc2)c2cc(Cl)c3cccnc3c2O)CC1 (stereo unspecified) | -10% | -34% | 0.63µM*
CN(C)CCC(=O)c1ccc2c(c1)OCO2 | -2% | -8% | 0.63µM*
O=C(CCl)N=c1sccn1Cc1cccc2ccccc12 | -2% | -32% | 25µM*
CC(C)NC(=O)COc1coc(CN2CCN(c3ccccc3)CC2)cc1=O | ? | -1% | -8%
Cc1ccc(NS(=O)(=O)c2c(C)[nH]c(C)c2C(=O)N2CCCC2)cc1Cl | -12% | 29% | 0%
O=C(NCc1ccc(F)cc1)C1CC(=O)N(Cc2ccco2)C1 (stereo unspecified) | -4% | 58% | 40µM*
Cc1cccc(CC(=O)N2CC(=O)Nc3ccc(Br)cc3C2c2ccc(F)cc2)c1 (stereo unspecified) | -3% | / | -3%
COc1cccc(C2SCC(=O)N2c2ccc(Cl)cc2)c1OC (stereo unspecified) | 1% | -3% | 4%
Cc1cc(C)n(/C(=C/N(C)C)C(=O)c2ccccc2)n1 | -8% | -18% | 10%
Cc1ccc(S(=O)Cc2nc(-c3ccc(C(=O)NCc4cccc(C)c4)cc3)oc2C)cc1 (stereo unspecified) | 19% | / | -31%
Cn1c(-c2ccc(Br)o2)nc2ccccc21 | ? | -2% | 18µM*
CCOc1ccc2ccccc2c1C(=O)N[C@@H]1C(=O)N2[C@@H]1SC(C)(C)[C@@H]2C(=O)O | 5µM* | 5.6µM*! | 5%
CCOc1ccccc1-n1c(CN2CCN(C(=O)c3ccco3)CC2)nc2ccccc2c1=O | -3% | 34% | 25µM*
O=C(C1CCN(S(=O)(=O)Cc2ccccc2)CC1)N1CCN(c2cccc(C(F)(F)F)c2)CC1 | 19% | / | -15%
N#C/C(=C\c1cccc(OC(=O)c2cccs2)c1)C(N)=O | ? | -26% | -8%
Cc1ccc(/C=C/C(=O)Nc2ccc(S(N)(=O)=O)cc2)o1 | -3% | -33% | 7.9µM*
COc1ccc(CN2C(=O)c3cccnc3C2=O)cc1S(=O)(=O)NCc1ccco1 | -3% | -4% | -18%
Cc1cc(=O)oc(C)c1C(=O)NNC(=O)C1(C)CC1Br (stereo unspecified) | -1% | -9% | 2%
CC(NC(=O)c1cccs1)C(c1cccs1)N1CCN(Cc2ccccc2)CC1 (stereo unspecified) | -6% | 10% | -12%
Cc1[nH]n(-c2ccc(Cl)cc2)c(=O)c1/C=N/c1nnc(-c2ccccc2)s1 | -11% | -16% | -1%
Cc1ccccc1C(=O)NNC1CC(=O)N(c2ccc3c(c2)OCCO3)C1=O (stereo unspecified) | ? | -18% | 3%
CCOCCCn1c(SCC(=O)OCC)nc2c(sc3ccccc32)c1=O | 3% | / | 9%
Cc1nc2ccc(NC(=O)NC(=O)c3c(Cl)cccc3Cl)cc2o1 | -4% | -26% | -6%
COc1ccc(CN2CCN(C(=O)CC(C)C)CC2)c2ccccc12 | -5% | 124% | 0%
O=C(c1ccc(CS(=O)(=O)c2ccc(Br)cc2)o1)N1CCN(c2ncccn2)CC1 | -11% | 3% | 50µM*
SMILES | AmpC inh detg | AmpC inh no detg | Sm TGR inh
Cc1c(Nc2cc(Cl)c3nonc3c2[N+](=O)[O-])c(=O)n(-c2ccccc2)n1C | 5% | -27% | -18%
CNC(=S)NNS(=O)(=O)c1ccc(OC)cc1OC | 7% | -14% | 3%
CCCOCc1cc(CN2CCN(c3ccccc3OC)CC2)c(O)c2ncccc12 | 19% | / | 40µM*
CNC(=O)c1cc(Nc2nnc(C)c3ccccc23)ccc1OC | 3% | -15% | 2%
NC(=O)c1ccc(NC(=O)COC(=O)CCc2ccc(S(=O)(=O)N3CCCCC3)cc2)cc1 | 2% | -26% | 2%
O=C(/C=C/c1ccc([N+](=O)[O-])cc1)Nc1cccc(C(=O)Nc2ccccc2C(=O)O)c1 | 5% | 35µM* | 7%
Cc1cc(C)nc(SCc2nnc(SCC(N)=O)n2Cc2ccco2)n1 | -1% | -3% | 0%
CCOC(=O)N[C@H](Cc1c[nH]c2ccccc12)C(=O)Nc1cccc(Cl)c1 | 5% | / | 1%
CC1(C)CC2CC(C)(CN2C(=O)COC(=O)c2cncc(Br)c2)C1 (stereo unspecified) | 0% | 27% | 2%
CC1(C)C(=O)N(CC(=O)Nc2ccc(OC(F)(F)F)cc2)c2ccccc21 | 9% | / | 13%
